Records with an inconclusive call do not appear. Where a structure was tested more than once in an assay, its records may differ in their call. Active and inactive are the calls of the source. How the source made its calls: active means hit-call score of the fitted dose curve at least 0.9, where 1 is the maximum; inconclusive means response in the unintended direction; inactive means score below 0.9.

One assay is described as follows: Tanguay_ZF_120hpf_PE_legacy: (Legacy) Oregon State University Tanguay Lab 120 Hour Post-fertilization zebrafish Assay for Pericardial Edema (AID 2283640).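 On AC50: potency for increased incidence of pericardial edema versus DMSO baseline.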 In a few lines:
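Static waterborne exposure, 5D wild-type embryos, 28C, to 120 hpf; final DMSO 0.64% (vol/vol). Binary PE call at 120 hpf by brightfield; fitted upward vs DMSO baseline. 5uM trimethyltin chloride as positive control.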
For `CCOP(=S)(OCC)Oc1nc(Cl)c(Cl)cc1Cl`, the call was inactive.
Take `CCC(C)(C)c1ccc(O)c(C(C)(C)CC)c1`: the result was inactive.
Consider `Cn1sc(Cl)cc1=O`, for which the molecule was classed as inactive.
For the molecule `O=c1[nH]c(=O)[nH]c(=O)[nH]1`, the molecule was called inactive.
The same measure, in the same setting: then `Oc1cccc2cccnc12`, with “inactive”; and `O=C(O)C(Cl)(Cl)Cl`, with “inactive”; and `CC12CC1(C)C(=O)N(c1cc(Cl)cc(Cl)c1)C2=O` (centres undefined), with “inactive”.
Still for that read-out and setting: then `O=C(O)C(F)(F)C(F)(F)C(F)(F)C(F)(F)C(F)(F)C(F)(F)C(F)(F)C(F)(F)C(F)(F)C(F)(F)F`, with “inactive”; and `CCCCCCCCc1ccc(O)cc1`, with “inactive”.
In the case of `O=C(Nc1ccc2[nH]ccc2c1)c1cc2cc(F)ccc2n1Cc1cccc(F)c1`, the molecule was classed as inactive.
One may read the AC50 as the midpoint of the concentration-response curve, whichever way the signal moves. Regarding `COc1cc(-c2ccc(N)c(OC)c2)ccc1N`, the AC50 was 12.5 µM (active) and the molecule was classed as inactive.
For the molecule `C=C(C)C(=O)[O][Sn]([CH2]CCC)([CH2]CCC)[CH2]CCC`, the molecule was classed as inactive.
Same read-out and setting: the value for `C[C@@H]1C[C@@H]([C@H](O)CC2CC(=O)NC(=O)C2)C(=O)[C@@H](C)C1` was “inactive”.
On to `CC(C)(c1ccccc1)c1ccc(O)c(C(C)(C)c2ccccc2)c1`, for which the molecule was classed as inactive.
As to `CCOP(=S)(OCC)SCSP(=S)(OCC)OCC`, the molecule was classed as inactive.
Still for that read-out and setting: the value for `CC(=O)[O][Hg][c]1ccccc1` was “inactive”; that for `CN(C)N=O` was “inactive”; that for `CC(C)(C)CC(C)(C)c1ccc(O)cc1` was “inactive”.
Still for that read-out and setting: then `C=CC(=O)OCCCCCC(C)C`, with “inactive”.
As to `CCC(=O)C(CC(C)N(C)C)(c1ccccc1)c1ccccc1` (centres undefined), the AC50 was 7.24 µM (active).
On the same count and under the same terms, the value for `O=C1C2(Cl)C3(Cl)C4(Cl)C(Cl)(Cl)C5(Cl)C3(Cl)C1(Cl)C5(Cl)C24Cl` (centres undefined) was 38.8 µM (active).
As for `C[C@]12CCC(=O)C[C@@H]1CC[C@@H]1[C@@H]2CC[C@]2(C)[C@@H](O)CC[C@@H]12`, the result was inactive.
Take `CC(C)(C)c1cc(O)ccc1O`: the call was inactive.
Same read-out and setting: the value for `ClC1(Cl)C2(Cl)C3(Cl)C4(Cl)C(Cl)(Cl)C5(Cl)C3(Cl)C1(Cl)C5(Cl)C24Cl` (centres undefined) was “inactive”; that for `CC(C)(OO)c1ccccc1` was “inactive”; that for `NC(=O)O` was “inactive”.
For the molecule `O=[N+]([O-])c1ccc(O)c([N+](=O)[O-])c1`, the molecule was classed as inactive.
The same measure, in the same setting: then `CCN1CCC2(CC1)COc1cc3c(cc12)N(C(=O)c1ccc(-c2ccc(-c4nnc(C)o4)cc2C)cc1)CC3`, with “inactive”; and `ClCC(Cl)CCl`, with “inactive”.
Same read-out and setting: then `O=C(O)C(F)(F)C(F)(F)C(F)(F)C(F)(F)C(F)(F)C(F)(F)F`, with “inactive”; and `Cc1ccccc1N`, with “inactive”.

A short description of a further assay: Tanguay_ZF_120hpf_BRAI_legacy: (Legacy) Oregon State University Tanguay Lab 120 Hour Post-fertilization zebrafish Assay for Brain Malformation (AID 2283641). In a few lines:
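Read-out: binary brain morphology call at 120 hpf (brightfield), fitted in gain-of-signal direction vs DMSO. Wild-type Tropical 5D embryos, static exposure, 28C, 0.64% DMSO final; 5uM trimethyltin chloride as positive control.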
Turning to `CCOP(=S)(OCC)Oc1nc(Cl)c(Cl)cc1Cl`, the result was inactive.
On to `CCC(C)(C)c1ccc(O)c(C(C)(C)CC)c1`, for which the result was inactive.
For `Cn1sc(Cl)cc1=O`, the outcome was inactive.
Still for that read-out and setting: the value for `O=c1[nH]c(=O)[nH]c(=O)[nH]1` was “inactive”; that for `Oc1cccc2cccnc12` was “inactive”; that for `O=C(O)C(Cl)(Cl)Cl` was “inactive”.
Still for that read-out and setting: the value for `CC12CC1(C)C(=O)N(c1cc(Cl)cc(Cl)c1)C2=O` (centres undefined) was “inactive”; that for `O=C(O)C(F)(F)C(F)(F)C(F)(F)C(F)(F)C(F)(F)C(F)(F)C(F)(F)C(F)(F)C(F)(F)C(F)(F)F` was “inactive”.
For `CCCCCCCCc1ccc(O)cc1`, the molecule was classed as inactive.
The same measure, in the same setting: the value for `O=C(Nc1ccc2[nH]ccc2c1)c1cc2cc(F)ccc2n1Cc1cccc(F)c1` was “inactive”.
In the case of `COc1cc(-c2ccc(N)c(OC)c2)ccc1N`, the AC50 was 77.2 µM (active) and the call was inactive.
In the case of `C=C(C)C(=O)[O][Sn]([CH2]CCC)([CH2]CCC)[CH2]CCC`, the call was inactive.
In the case of `C[C@@H]1C[C@@H]([C@H](O)CC2CC(=O)NC(=O)C2)C(=O)[C@@H](C)C1`, the call was inactive.
The same measure, in the same setting: then `CC(C)(c1ccccc1)c1ccc(O)c(C(C)(C)c2ccccc2)c1`, with “inactive”; and `CCOP(=S)(OCC)SCSP(=S)(OCC)OCC`, with “inactive”.
In the case of `CC(=O)[O][Hg][c]1ccccc1`, the molecule was called inactive.
On the same count and under the same terms, then `CN(C)N=O`, with “inactive”; and `C=CC(=O)OCCCCCC(C)C`, with “inactive”.
Regarding `CCC(=O)C(CC(C)N(C)C)(c1ccccc1)c1ccccc1` (centres undefined), the outcome was inactive.
In the case of `O=C1C2(Cl)C3(Cl)C4(Cl)C(Cl)(Cl)C5(Cl)C3(Cl)C1(Cl)C5(Cl)C24Cl` (centres undefined), the result was inactive.
On to `C[C@]12CCC(=O)C[C@@H]1CC[C@@H]1[C@@H]2CC[C@]2(C)[C@@H](O)CC[C@@H]12`, for which the molecule was called inactive.
Same read-out and setting: then `CC(C)(C)c1cc(O)ccc1O`, with “inactive”.
The same measure, in the same setting: the value for `ClC1(Cl)C2(Cl)C3(Cl)C4(Cl)C(Cl)(Cl)C5(Cl)C3(Cl)C1(Cl)C5(Cl)C24Cl` (centres undefined) was “inactive”; that for `NC(=O)O` was “inactive”.
Still for that read-out and setting: the value for `O=[N+]([O-])c1ccc(O)c([N+](=O)[O-])c1` was “inactive”; that for `CCN1CCC2(CC1)COc1cc3c(cc12)N(C(=O)c1ccc(-c2ccc(-c4nnc(C)o4)cc2C)cc1)CC3` was “inactive”.
`ClCC(Cl)CCl`: the molecule was classed as inactive.
For `O=C(O)C(F)(F)C(F)(F)C(F)(F)C(F)(F)C(F)(F)C(F)(F)F`, the outcome was inactive.
`Cc1ccccc1N`: the molecule was called inactive.

Another assay can be described thus: Tanguay_ZF_120hpf_SOMI_legacy: (Legacy) Oregon State University Tanguay Lab 120 Hour Post-fertilization zebrafish Assay for Somite Malformation (AID 2283647). In a few lines:
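Binary brightfield scoring of somite defects at 120 hpf in 5D wild-type larvae; one dechorionated embryo per well, static exposure from 6 hpf, 28C, sealed and dark. Final DMSO 0.64%; trimethyltin chloride 5uM positive control.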
On to `CCOP(=S)(OCC)Oc1nc(Cl)c(Cl)cc1Cl`, for which the molecule was called inactive.
Consider `CCC(C)(C)c1ccc(O)c(C(C)(C)CC)c1`, for which the call was inactive.
As to `O=c1[nH]c(=O)[nH]c(=O)[nH]1`, the outcome was inactive.
Consider `Oc1cccc2cccnc12`, for which the result was inactive.
`O=C(O)C(Cl)(Cl)Cl`: the result was inactive.
The same measure, in the same setting: the value for `CC12CC1(C)C(=O)N(c1cc(Cl)cc(Cl)c1)C2=O` (centres undefined) was “inactive”; that for `O=C(O)C(F)(F)C(F)(F)C(F)(F)C(F)(F)C(F)(F)C(F)(F)C(F)(F)C(F)(F)C(F)(F)C(F)(F)F` was “inactive”; that for `CCCCCCCCc1ccc(O)cc1` was “inactive”.
Still for that read-out and setting: then `O=C(Nc1ccc2[nH]ccc2c1)c1cc2cc(F)ccc2n1Cc1cccc(F)c1`, with “inactive”.
The same measure, in the same setting: then `COc1cc(-c2ccc(N)c(OC)c2)ccc1N`, with “inactive”; and `C=C(C)C(=O)[O][Sn]([CH2]CCC)([CH2]CCC)[CH2]CCC`, with “inactive”.
`C[C@@H]1C[C@@H]([C@H](O)CC2CC(=O)NC(=O)C2)C(=O)[C@@H](C)C1`: the molecule was called inactive.
On the same count and under the same terms, then `CCOP(=S)(OCC)SCSP(=S)(OCC)OCC`, with “inactive”; and `CC(=O)[O][Hg][c]1ccccc1`, with “inactive”.
Still for that read-out and setting: the value for `CN(C)N=O` was “inactive”.
For the molecule `CC(C)(C)CC(C)(C)c1ccc(O)cc1`, the call was inactive.
With `C=CC(=O)OCCCCCC(C)C`, the result was inactive.
As for `CCC(=O)C(CC(C)N(C)C)(c1ccccc1)c1ccccc1` (centres undefined), the outcome was inactive.
Take `O=C1C2(Cl)C3(Cl)C4(Cl)C(Cl)(Cl)C5(Cl)C3(Cl)C1(Cl)C5(Cl)C24Cl` (centres undefined): the molecule was classed as inactive.
Regarding `C[C@]12CCC(=O)C[C@@H]1CC[C@@H]1[C@@H]2CC[C@]2(C)[C@@H](O)CC[C@@H]12`, the molecule was classed as inactive.
On the same count and under the same terms, the value for `CC(C)(C)c1cc(O)ccc1O` was “inactive”; that for `ClC1(Cl)C2(Cl)C3(Cl)C4(Cl)C(Cl)(Cl)C5(Cl)C3(Cl)C1(Cl)C5(Cl)C24Cl` (centres undefined) was “inactive”.
On the same count and under the same terms, the value for `CC(C)(OO)c1ccccc1` was “inactive”; that for `NC(=O)O` was “inactive”.
In the case of `CCN1CCC2(CC1)COc1cc3c(cc12)N(C(=O)c1ccc(-c2ccc(-c4nnc(C)o4)cc2C)cc1)CC3`, the outcome was inactive.
With `ClCC(Cl)CCl`, the call was inactive.
Same read-out and setting: then `Cc1ccccc1N`, with “inactive”.

The values are drawn from PubChem BioAssay (EPA / NIEHS).
